Results published in PubChem BioAssay AID504339 (National Center for Advancing Translational Sciences (NCATS), 2011).
In all, about 390,000 compounds went through this assay and about 17,000 (4.4%) were called active. Roughly 8% stayed inconclusive and do not appear here. The full list was thinned out, with actives kept by preference. Values without a mark were called inactive. Calls follow the shape of the dose curve; as a rule, active = well fitted inhibition curve with a large enough effect; inconclusive = small, poorly fitted or top-dose-only effect; inactive = no such curve, though single readings can be large or run the other way.
% is scaled to controls: 0 for no effect and ±100 for the full control effect; potency is read from the fitted curve at half-maximal effect.
Also: nearly all actives have a fitted effect of over 50% in size.

The compounds below were run against Lysine-specific demethylase 4A (Homo sapiens) (UniProt O75164) (assay: qHTS Assay for Inhibitors of JMJD2A-Tudor Domain). Settings: AlphaScreen JMJD2A-Tudor / H3K4me3 peptide binding; series mostly up to 114 µM; activity change, negative = inhibition: at the top concentration.
Lysine-specific demethylase 4A (Homo sapiens), sequence (O75164 whole entry, looked up, the tested form may be a part): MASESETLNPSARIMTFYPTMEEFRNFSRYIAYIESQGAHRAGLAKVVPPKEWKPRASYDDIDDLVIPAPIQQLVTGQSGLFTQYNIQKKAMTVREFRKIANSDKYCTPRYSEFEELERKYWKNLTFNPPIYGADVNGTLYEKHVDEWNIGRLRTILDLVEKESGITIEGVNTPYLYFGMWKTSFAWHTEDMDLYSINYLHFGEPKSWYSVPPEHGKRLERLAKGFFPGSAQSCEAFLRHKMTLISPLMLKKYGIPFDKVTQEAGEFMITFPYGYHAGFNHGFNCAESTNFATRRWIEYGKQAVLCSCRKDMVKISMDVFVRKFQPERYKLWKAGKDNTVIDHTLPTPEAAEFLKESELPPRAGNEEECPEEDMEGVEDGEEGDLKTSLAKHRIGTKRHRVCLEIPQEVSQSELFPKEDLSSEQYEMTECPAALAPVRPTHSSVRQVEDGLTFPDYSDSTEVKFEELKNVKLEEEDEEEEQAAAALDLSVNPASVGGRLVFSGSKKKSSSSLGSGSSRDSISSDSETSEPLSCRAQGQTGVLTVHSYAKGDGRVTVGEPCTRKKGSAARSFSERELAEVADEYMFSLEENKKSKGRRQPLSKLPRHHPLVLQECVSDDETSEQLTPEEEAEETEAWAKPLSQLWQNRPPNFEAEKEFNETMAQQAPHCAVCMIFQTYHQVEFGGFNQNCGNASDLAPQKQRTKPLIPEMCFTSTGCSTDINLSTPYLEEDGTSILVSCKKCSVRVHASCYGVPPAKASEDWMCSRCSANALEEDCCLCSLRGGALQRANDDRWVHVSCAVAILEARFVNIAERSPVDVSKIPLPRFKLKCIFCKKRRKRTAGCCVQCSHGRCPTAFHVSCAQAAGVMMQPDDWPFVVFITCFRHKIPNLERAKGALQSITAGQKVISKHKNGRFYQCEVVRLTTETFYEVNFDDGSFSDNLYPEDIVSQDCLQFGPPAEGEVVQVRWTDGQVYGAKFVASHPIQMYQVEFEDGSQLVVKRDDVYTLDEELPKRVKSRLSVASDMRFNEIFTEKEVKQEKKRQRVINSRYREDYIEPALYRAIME
With COc1ccc(NC(=O)CCc2nnc3n(CC(C)C)c(=O)c4ccccc4n23)cc1OC the “activity change, negative = inhibition” value was -24.4%.
With O=C(CSc1ncc(S(=O)(=O)c2ccc(Br)cc2)c(=O)[nH]1)Nc1ccc2c(c1)OCCO2 the “activity change, negative = inhibition” value was -23.6%.
In the case of COc1ccc(Cl)cc1NC(=O)CCS(=O)(=O)c1ccc(Br)cc1, the Potency is reported as 22.4 µM (active).
In the case of CC(=O)N1c2ccc(S(=O)(=O)N3CCCCCC3)cc2CC1C(=O)NCc1ccccc1C (centres undefined), the “activity change, negative = inhibition” value is reported as -4.97%.
In the case of Cc1ccc(NC(=O)c2nc(S(=O)(=O)Cc3cccc(C)c3)ncc2Cl)cc1, the “activity change, negative = inhibition” value is reported as -31.4%.
O=C(NCCN1C(=O)C2C3C=CC(C3)C2C1=O)Nc1ccccn1 (centres undefined) was tested, and the “activity change, negative = inhibition” value was -10.6%.
With COc1ccc(-c2nnc(SCC(=O)Nc3ccc(C(C)C)cc3)nc2-c2ccc(OC)c(OC)c2)cc1OC the “activity change, negative = inhibition” value was -8%.
With CCn1cc(C(=O)OCC(=O)Nc2cc(C)cc(C)c2)c(=O)c2ccc(C)nc21 the “activity change, negative = inhibition” value was -10.6%.
With CCOC(=O)c1[nH]c(C)c(CCC(=O)NCc2ccccc2C)c1C the “activity change, negative = inhibition” value was -30.2%.
CCC(=O)Nc1nnc(S(=O)(=O)N2CCCc3ccccc32)s1 was tested, and the “activity change, negative = inhibition” value was -17.7%.
COc1ccc(NC(=O)C2C3C=CC(C3)C2C(=O)NCc2ccccn2)c(OC)c1 (centres undefined) was tested, and the Potency was 50.1 µM (active).
For O=C(COC(=O)c1ccc(F)cc1F)Nc1ncccn1, the Potency was 28.2 µM (active).
For O=C1C=CC(=O)N1c1ccc(N2CCCCC2)cc1, the Potency was 20 µM (active).
For CCOC(=O)c1[nH]c(C)c(CCC(=O)N2CCN(c3ccccc3)CC2)c1C, the “activity change, negative = inhibition” value was -26.9%.
In the case of CCCCCn1c(CCNC(=O)c2ccc(F)cc2)nc2ccccc21, the “activity change, negative = inhibition” value is reported as -18.8%.
COc1cccc(NC(=O)c2csnn2)c1 was tested, and the “activity change, negative = inhibition” value was -14.9%.
Cc1cccc2c1-c1sc(C(=O)Nc3ccc(F)cc3F)cc1CO2 was tested, and the “activity change, negative = inhibition” value was 39.6%.
For Cc1cc(OCC(=O)Nc2ncn[nH]2)c(C)c(C)c1Br, the “activity change, negative = inhibition” value was -7.56%.
CC1=C(C(=O)OCc2ccc(C)cc2)C(c2ccccc2Cl)CC(=O)N1 (centres undefined) was tested, and the “activity change, negative = inhibition” value was -19.2%.
Cc1cc(C)n2nc(C(=O)N3CCN(Cc4ccc5c(c4)OCO5)CC3)nc2n1 was tested, and the “activity change, negative = inhibition” value was -4.9%.
For COc1ccc(-n2c(SCC(N)=O)nc3c(oc4ccccc43)c2=O)cc1, the “activity change, negative = inhibition” value was -1.45%.
With COc1ccc(S(=O)(=O)c2c(Nc3ccc(C)cc3)sc(C(=O)c3ccc(C)cc3)c2N)cc1 the “activity change, negative = inhibition” value was -18.2%.
CN(CC#CCC(c1ccccc1)c1ccccc1)C(C)(C)C was tested, and the “activity change, negative = inhibition” value was -24.1%.
With O=C(CCc1nc(CN2CCN(S(=O)(=O)c3ccc(Cl)cc3)CC2)no1)N1CCCCC1 the “activity change, negative = inhibition” value was -17.9%.
For CCS(=O)(=O)C1=NSC2=NC(=O)/C(=C\c3ccc(OS(=O)(=O)c4ccccc4)cc3)C(=N)N21, the Potency was 44.7 µM (active).
For c1cnc(N2CCN(c3ccc4ccccc4n3)CC2)nc1, the “activity change, negative = inhibition” value was 9.09%.
O=C(NCc1ccc2c(c1)OCO2)C12CC3CC(CC(C3)C1)C2 was tested, and the “activity change, negative = inhibition” value was -2.7%.
With O=C(NC1CCCCC1)c1ccc2c(c1)N(Cc1ccc(Cl)cc1)C(=O)c1ccccc1S2=O (centres undefined) the “activity change, negative = inhibition” value was -18.2%.
Cc1cccc(NC(=O)CSC(N)=O)c1C was tested, and the “activity change, negative = inhibition” value was -8.89%.
In the case of CCOC(=O)c1ccc(NC(=O)CCS(=O)(=O)c2ccc3c(c2)oc(=O)n3C)cc1, the “activity change, negative = inhibition” value is reported as -10%.
With Cc1nc2nc(SCC(=O)N(Cc3ccccc3)C(C)C)nn2c(C)c1Cc1ccccc1Cl the “activity change, negative = inhibition” value was -9.9%.
Cc1ccc(C(=O)N2CCc3cc(CNC(=O)c4ccc(Br)cc4)ccc32)cc1 was tested, and the “activity change, negative = inhibition” value was -21%.
COc1ccc(C2C(C#N)=C(N)N(c3ncn[nH]3)C3=C2C(=O)CCC3)cc1 (centres undefined) showed an activity change, negative = inhibition of -18% [at 11.4 µM].
CCOC(=O)N1CCC(NC(=O)c2cnn(-c3cccc(C)c3)c2C2CCN(C(=O)OC(C)(C)C)CC2)CC1 was tested, and the “activity change, negative = inhibition” value was -8.41%.
In the case of COc1cccc(NC(=O)CSc2cc(=O)n(C)c3ccc(Cl)cc23)c1, the “activity change, negative = inhibition” value is reported as -9.09%.
COc1cc(/C=C2/C(=O)NN(c3cccc(Cl)c3)C2=O)cc(Br)c1O was tested, and the Potency was 44.7 µM (active).
With CN(C)c1nc(Nc2ccc(Cl)c(Cl)c2)nc(N(C)C)n1 the Potency was 14.1 µM (active).
With CC(CNC(=O)Cn1cnc2c(OCc3ccccc3)ncnc21)c1ccccc1 (centres undefined) the “activity change, negative = inhibition” value was -17.3%.
O=C(Nc1cccc(Cl)c1)c1csnn1 was tested, and the “activity change, negative = inhibition” value was -22.8%.
For CC(C)CC(=O)NC(=S)NNC(=O)c1cccc([N+](=O)[O-])c1, the “activity change, negative = inhibition” value was -17.9%.
With CCOC(=O)COc1cc(OCC(=O)OCC)c2c(=O)cc(-c3ccccc3)oc2c1 the “activity change, negative = inhibition” value was 1.3%.
For COc1ccccc1NC1=NC(c2ccc(Cl)cc2)N=C(N)N1 (centres undefined), the “activity change, negative = inhibition” value was -20.7%.
For O=C(/C=C/Sc1ncn[nH]1)c1ccc(Cl)cc1, the Potency was 31.6 µM (active).
For COc1ccc(CCN2C(=O)CC(N3CCC(C(N)=O)CC3)C2=O)cc1OC (centres undefined), the “activity change, negative = inhibition” value was -2.49%.
In the case of COc1ccc(CNc2nc(-c3ccccc3)nn2C(=O)c2ccccc2OC)cc1, the “activity change, negative = inhibition” value is reported as 10.7%.
With COc1ccc(CCNc2ncnc3c2cnn3-c2ccc(C)cc2)cc1 the “activity change, negative = inhibition” value was -3.98%.
COc1ccc(N2CCN(Cc3ccc(Br)s3)CC2)cc1 was tested, and the Potency was 3.55 µM (active).
With Cc1ccc(C)c(Cn2c(C(=O)O)c(CNCc3cccs3)c3ccccc32)c1 the “activity change, negative = inhibition” value was -32.7%.
With Cc1ccccc1CSCCNC(=O)C1CCN(S(=O)(=O)Cc2ccccc2)CC1 the “activity change, negative = inhibition” value was -11.9%.
